# The list shows a part of the results. Unmarked numbers belong to inactive results. Activity calls are given as the source filed them. Rule as the data show it: active = IC50 below about 20 µM; inactive = the rest.
# Assay: blockers of mitochondrial swelling via MPTP – biochemical, absorbance, uHTS hits, dose response (AID 651561)
# Conditions: isolated mitochondria swelling
row,Structure (SMILES),IC50
1,O=Cc1cn(Cc2ccc(F)cc2Cl)c2ccccc12,32.3 µM
2,CC(Cc1ccccc1)NCCC(c1ccccc1)c1ccccc1 (stereo not drawn),4.21 µM (active)
3,COc1ccc(C2NCc3ccc4c(c3-n3cccc32)OCO4)cc1OC (stereo not drawn),26.9 µM

# Source: PubChem BioAssay AID651561 (Sanford-Burnham Center for Chemical Genomics, 2012)
